SARS PLP yeast: inhibitors of SARS-CoV papain-like protease in yeast; hit rate 0.19% among 330,000; AID 485353; S. cerevisiae expressing SARS-CoV PLpro, growth rescue; Potency, µM (series often up to 32.9 µM), hits mostly activators; calls by dose curve; further: nearly all actives have a fitted effect of over 55% in size
NS1 inh: inhibitors of influenza NS1 protein function; hit rate 0.4% among 270,000; AID 2326; Potency, µM (doses to about 46.1 µM); calls by dose curve; further: actives are rising curves; nearly all actives have a fitted effect of over 50% in size
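Read-out: OD600 growth recovery of NS1-expressing budding yeast. Cells grown overnight at 30C in -URA glucose medium, washed, resuspended and diluted 1:100 in 2% galactose assay medium, pH 6.0. Same strain lacking NS1 served as positive control.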
Pf growth 48h: inhibits P. falciparum growth in the first generation, 48 h | Potency, µM (top dose mostly 28.7 µM), actives largely listed as inhibitors | P. falciparum luciferase growth in erythrocytes, 48 h | AID 504832 | hit rate 5.9% among 310,000
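Luminescence readout; reporter = integrated firefly luciferase in P. falciparum. RBC culture at 2% hematocrit, 0.1% parasitemia final, 37 C/5% CO2; decreased signal taken as growth inhibition.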
Pf growth 96h: P. falciparum growth inhibition at 96 hours; P. falciparum luciferase reporter growth, 96 h; Potency, µM (series often up to 28.7 µM), most hits filed as inhibitors; hit rate 6.9% among 320,000
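Parasite growth measured via integrated firefly luciferase reporter in P. falciparum. Infected erythrocytes at 2% hematocrit, 0.05% parasitemia final were treated 96 hours at 37 C under 5% CO2, and luminescence was read.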
RE007 growth inh: less growth of the S. pombe RE007 Vpr strain; S. pombe RE007 Vpr strain, BacTiter-Glo ATP luminescence, 24 h; Potency, µM (highest dose often 92.2 µM), actives largely listed as inhibitors; hit rate 0.21% among 360,000; active means well fitted falling curve with a large enough effect; inconclusive means small, poorly fitted or top-dose-only effect; inactive means no such curve, though single readings can be large or run the other way; further: nearly all actives have a fitted effect of over 50% in size
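Fission yeast RE007 carrying one integrated HIV-1 vpr copy, seeded at OD 0.01 in PMG+AL medium with 23 nL pinned compound. Grown 24 h at 30 degrees; viability read by BacTiter-Glo luminescence after 5 min.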
Large screens that a line does not name were inactive. Compounds with a hit are over-represented: about 9.5% of the library has one in this group of screens. Unless noted, the call rests on the fitted dose curve; in most records, active means well fitted inhibition curve with a large enough effect; inconclusive means small, poorly fitted or top-dose-only effect, or another doubt; inactive means no such curve, though single readings can be large or run the other way.

COc1ccc(SCCC(=O)NCc2ccncc2)cc1	none
CNC(=O)CN1C(=O)COc2ccc(S(=O)(=O)N3CCCCCC3)cc21	none
COc1cc(/C=C/C(=O)OCC(=O)N2CCCCCC2)cc(OC)c1OC	none (no result: SARS PLP yeast, NS1 inh, Pf growth 48h, Pf growth 96h)
Cc1cc(C(=O)COc2ccc(F)cc2Br)c(C)n1C1CC1	Pf growth 48h inconclusive, Pf growth 96h 10.4µM (no result: NS1 inh)
CCC(CC)NC(=O)c1cc2c(C)nn(Cc3ccccc3Cl)c2s1	Pf growth 48h 13.1µM (no result: Pf growth 96h)
COc1ccccc1N/C(N)=N/c1nc(CSc2ccc(C)cc2)cc(=O)[nH]1	Pf growth 96h inconclusive
CCOC(=O)c1oc2nc3c(cc2c1N)CCCC3	Pf growth 96h 11.7µM
COc1ccc(OC)c(NC(=O)CN(c2ccc(C(C)C)cc2)S(=O)(=O)c2c(C)noc2C)c1	NS1 inh inconclusive, Pf growth 96h 10µM (no result: Pf growth 48h)
CC(C)N(C(=O)[C@H]1C[C@H](CC(=O)NCCc2ccccn2)C(=O)N2CCc3c([nH]c4cc(CCC(=O)N(C)C)ccc34)[C@]12C)C(C)C	none (no result: NS1 inh, Pf growth 48h, Pf growth 96h)
CCOC(=O)C1=C[C@@H](CC)N(S(=O)(=O)c2ccccc2)[C@H]1c1ccccc1	none (no result: SARS PLP yeast, NS1 inh, Pf growth 48h, Pf growth 96h)
COC(=O)c1ccc(CN(C)S(=O)(=O)c2cccs2)cc1	none
CCc1cccc(NS(=O)(=O)c2c(C)[nH]c(=O)[nH]c2=O)c1	none
CCN1C(=O)[C@H]2[C@@H](c3ccc(-c4ccc(OC)cc4)cc3)N[C@@](CC(C)C)(C(=O)OC)[C@H]2C1=O	Pf growth 48h 12µM, Pf growth 96h 12µM (no result: NS1 inh)
Cc1nc2c(-c3ccccc3)c(C)[nH]n2c(=O)c1Cc1ccccc1	Pf growth 48h 10µM
O=C(NC1CCN(Cc2ccccc2)CC1)c1ccccc1Cl	Pf growth 96h inconclusive
Cc1ccc(S(=O)(=O)c2c(C)nn(-c3ccccc3)c2OC(=O)c2ccc(Br)o2)cc1	none
C[N+]1(CCCCSc2ccc(O)cc2)CCCCC1	Pf growth 48h 9.3µM
CC1CCCCN1CCNC(=O)c1cc2c(-c3ccccc3F)nn(C)c2s1 (stereo not given)	none (no result: Pf growth 48h)
CCCCC(c1nnnn1CC1CCCO1)N1CCN(c2cccc(C)c2C)CC1 (stereo not given)	Pf growth 48h 13µM (no result: Pf growth 96h)
CCc1cc2c(=O)c(-c3ccc4c(c3)OCCO4)c(C)oc2cc1OS(C)(=O)=O	Pf growth 48h inconclusive, Pf growth 96h 4.1µM
COc1ccc(NC(=O)/C(=C/c2cccnc2)NC(=O)c2cccs2)cc1	Pf growth 96h 4.15µM
CC(=O)c1cc(CN2CCC(C(=O)Nc3ccc(-n4nc(C)cc4C)cc3)CC2)cs1	none (no result: SARS PLP yeast, NS1 inh, Pf growth 48h, Pf growth 96h)
COCC(=O)OCC(=O)Nc1ccc(Cl)cc1[N+](=O)[O-]	none (no result: NS1 inh)
CN(C)CN1CSC(=S)N(CN(C)C)C1	none (no result: SARS PLP yeast, Pf growth 48h, Pf growth 96h, RE007 growth inh)
CN(CC(=O)Nc1ccc(OC(F)(F)F)cc1)C(=O)Cc1c(Cl)cccc1Cl	Pf growth 48h inconclusive, Pf growth 96h inconclusive
COc1ccc(C(N)c2csc(Nc3ccc(C(=O)NCCCO)cn3)n2)cc1 (stereo not given)	none (no result: SARS PLP yeast, NS1 inh, Pf growth 48h, Pf growth 96h)
CCN(CC)c1ccc(N=Nc2nn(C)c(C)c2[N+](=O)[O-])cc1	Pf growth 48h inconclusive, Pf growth 96h 3.7µM
CCOC(=O)c1ccc(S(=O)(=O)N2CCN(C3CC(=O)N(c4ccccc4C(F)(F)F)C3=O)CC2)cc1 (stereo not given)	Pf growth 48h 13µM, Pf growth 96h 12µM (no result: NS1 inh)
N#Cc1c(-c2ccccc2)nc(SCC(=O)Nc2ccc(OC(F)(F)Cl)cc2)[nH]c1=O	Pf growth 96h 3.7µM
O=C(CSc1nnc2c(n1)[nH]c1ccc(F)cc12)NC1CC1	Pf growth 96h 3.29µM
CC(C)(C)c1ccc(S(=O)(=O)N2CCN(C(=O)C3=COCCO3)CC2)cc1	Pf growth 48h inconclusive, Pf growth 96h 13µM (no result: NS1 inh)
COc1ccc(CCC(=O)Nc2cccc(S(=O)(=O)N3CCCCCC3)c2)cc1OC	Pf growth 48h 10.4µM, Pf growth 96h inconclusive (no result: NS1 inh)
CCCCN(C(C)=O)c1ccc(S(=O)(=O)NC2=NCCCCC2)cc1NC(C)=O	none (no result: NS1 inh, Pf growth 48h, Pf growth 96h)
COc1ccc(-c2cn(CC[C@@H]3CC[C@H](NC(=O)Cc4ccccn4)[C@@H](CO)O3)nn2)cc1	none (no result: SARS PLP yeast, NS1 inh, Pf growth 48h, Pf growth 96h)
CC(=O)Nc1nonc1NC(=O)COc1ccccc1	Pf growth 48h inconclusive (no result: NS1 inh)
